{"source": "PubChem BioAssay (Tox21)", "note": "Records with an inconclusive call do not appear. Entries that show only a call come without a potency. Activity calls are given as the source filed them. The call rests on the fitted dose curve."}
{"test": "qHTS assay for small molecule disruptors of the mitochondrial membrane potential - cell viability (AID 720634);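 further: human HepG2 liver cancer cells; nearly all actives have a fitted effect of over 20% in size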", "conditions": "HepG2 viability, ATP luminescence (CellTiter-Glo), 1 h; series mostly up to 83.2 µM", "source_text": "U.S. Tox21 Program National Center for Advancing Translational Sciences [NCATS] NIH Chemical Genomics Center [NCGC] U.S. Environmental Protection Agency [EPA] National Institutes of Environmental Health Sciences [NIEHS] National Toxicology Program [NTP] U.S. Food and Drug Administration [FDA] Tox21 Assay Overview: Mitochondrial membrane potential (MMP), one of the parameters for mitochondrial function, is generated by mitochondrial electron transport chain that creates an electrochemical gradient by a series of redox reactions. This gradient drives the synthesis of ATP, a crucial molecule for various cellular processes. Measuring MMP in living cells is commonly used to assess the effect of chemicals on mitochondrial function; decreases in MMP can be detected using lipophilic cationic fluorescent dyes. […] The dye accumulates in the mitochondria of healthy cells as aggregates, with red fluorescence. The mitochondrial potential decreases and the dye could not accumulate in the mitochondria and remains in the cytoplasm in monomers, with green fluorescence. In addition to the mitochondrial potential assay, these cells were also used to test the cytotoxicity by determining the cell viability in the culture based on the quantitation of ATP present. The cytotoxicity was measured in the same assay well of MMP assay.\nTox21 Assay Protocol Summary: 2,000 HepG2 cells in 5 uL/well were dispensed into black, clear-bottom 1536-well plates using a Multidrop Combi (Thermo Scientific) dispenser. The assay plates were incubated for an overnight at 37 C to allow cells to attach to the wells, followed by the transfer of 23 nL compound or DMSO vehicle by a pin tool (Kalypsys). The plates were incubated for 1 hr at 37 C and 5% CO2, followed by the addition of 5 uL of 2X m-MPI dye into each well using Flying Reagent Dispenser (Aurora Discovery) and then CellTiter-Glo reagent was added at 4 uL/well and incubated 30 min at room temperature. Then luminescence intensity was quantified on a ViewLux CCD-based plate reader."}
{"smiles": "[2H]C([2H])([2H])[C@H](N)Cc1ccccc1", "Potency": "inactive"}
{"smiles": "F/C(COc1ccc2c(c1)[nH]c1ccccc12)=C1/CN2CCC1CC2", "Potency": "inactive"}
{"smiles": "Cc1nnc2n1-c1ccc(Cl)cc1C(c1ccccc1Cl)=NC2", "Potency": "inactive"}
{"smiles": "C[N+]1(C)[C@@H]2CC[C@H]1CC(OC(=O)c1c[nH]c3ccccc13)C2", "note": "(stereo not given in full)", "Potency": "inactive"}
{"smiles": "CC(=O)OCC(=O)[C@H]1CC[C@H]2[C@@H]3CC[C@H]4C[C@H](O)CC[C@]4(C)[C@H]3C(=O)C[C@]12C", "Potency": "inactive"}
{"smiles": "CCCC(C)(COC(N)=O)COC(=O)NC1CC1", "note": "(stereo not given)", "Potency": "inactive"}
{"smiles": "COc1ccc2c3c1O[C@H]1[C@@H](O)C=C[C@H]4[C@@H](C2)NCC[C@@]341", "Potency": "inactive"}
{"smiles": "CN1[C@H]2CC[C@@H]1[C@@H](C(=O)O)[C@@H](OC(=O)c1ccccc1)C2", "Potency": "inactive"}
{"smiles": "O=C(C[C@@H]1NCCC[C@H]1O)Cn1cnc2cc(Br)c(Cl)cc2c1=O", "Potency": "inactive"}
{"smiles": "NC(=O)CN1CC(O)CC1=O", "note": "(stereo not given)", "Potency": "inactive"}
{"smiles": "C[C@@H](N)C(=O)c1ccccc1", "Potency": "inactive"}
{"smiles": "CC[C@H]1[C@@H]2C[C@H]3[C@@H]4N(C)c5ccccc5[C@]45C[C@@H](C2[C@H]5O)N3[C@@H]1O", "note": "(stereo not given in full)", "Potency": "inactive"}
{"smiles": "O=C(O)/C=C/C(=O)O", "Potency": "inactive"}
{"smiles": "CCC(=O)O[C@]1(c2ccccc2)CCN(C)C[C@H]1C", "Potency": "inactive"}
{"smiles": "C[C@]12CC[C@H](OS(=O)(=O)O)CC1=CC[C@@H]1[C@@H]2CC[C@]2(C)C(=O)CC[C@@H]12", "Potency": "inactive"}
{"smiles": "C[C@@H]1[C@@H]2Cc3ccc(O)cc3[C@@]1(C)CCN2CC1CC1", "Potency": "inactive"}
{"smiles": "OC(c1ccccc1)(c1ccccc1)C1CN2CCC1CC2", "note": "(stereo not given)", "Potency": "inactive"}
{"smiles": "CC(C)CCC(=O)O[C@H]1CC[C@H]2[C@@H]3CCC4=CC(=O)CC[C@]4(C)[C@H]3CC[C@]12C", "Potency": "inactive"}
{"smiles": "C[C@@H]1[C@H]2Cc3ccc(O)cc3[C@]1(C)CCN2C", "Potency": "inactive"}
{"smiles": "CCCCC[C@@H](O)C1C(=O)OC(C)[C@H](O)/C=C/C=C/C=C/C=C/C=C(\\C)C(O)C(O)C(O)C[C@H](O)C[C@H](O)C[C@H](O)C[C@H](O)C[C@@H]1O", "note": "(stereo not given in full)", "Potency": "inactive"}
{"smiles": "O=C1OC2(c3cc(Br)c(O)cc3Oc3c2cc(Br)c(O)[c]3[Hg])c2ccccc21", "note": "(stereo not given)", "Potency": "inactive"}
{"smiles": "COc1ccc2c3c1O[C@H]1C(=O)CC[C@H]4[C@@H](C2)N(C)CC[C@]314", "Potency": "inactive"}
{"smiles": "C[C@H]1[C@H]2Cc3ccc(O)cc3[C@]1(C)CCN2CCc1ccccc1", "Potency": "inactive"}
{"smiles": "CCON=O", "Potency": "inactive"}
{"smiles": "C[C@]12CCC(=O)C[C@@H]1CC[C@@H]1[C@@H]2CC[C@@]2(C)[C@H]1CC[C@]2(C)O", "Potency": "inactive"}
{"smiles": "CCC1C(C)=NN=C(c2ccc(OC)c(OC)c2)c2cc(OC)c(OC)cc21", "note": "(stereo not given)", "Potency": "inactive"}
{"smiles": "CCOC(=O)C1(c2ccccc2)CCCN(C)CC1", "note": "(stereo not given)", "Potency": "inactive"}
{"smiles": "C1CN(P2(N3CC3)=NP(N3CC3)(N3CC3)=NP(N3CC3)(N3CC3)=N2)CCO1", "note": "(stereo not given)", "Potency": "inactive"}
{"smiles": "CC(=O)O[C@H]1C[C@H](O[C@H]2[C@@H](O)C[C@H](O[C@H]3[C@@H](O)C[C@H](O[C@H]4CC[C@@]5(C)[C@H](CC[C@@H]6[C@@H]5C[C@@H](O)[C@]5(C)[C@@H](C7=CC(=O)OC7)CC[C@]65O)C4)O[C@@H]3C)O[C@@H]2C)O[C@H](C)[C@H]1O[C@@H]1O[C@H](CO)[C@@H](O)[C@H](O)[C@H]1O", "Potency": "inactive"}
{"smiles": "C[C@]12CC[C@H]3[C@@H](CCC4=C(O)C(=O)CC[C@@H]43)[C@@H]1CC[C@@H]2OC(=O)CCC1CCCC1", "Potency": "inactive"}
{"smiles": "Cc1nnc2n1-c1sc(Br)cc1C(c1ccccc1Cl)=NC2", "Potency": "inactive"}
{"smiles": "CN[C@@H](C)Cc1ccccc1", "Potency": "inactive"}
{"smiles": "CCCN1CCC[C@H](c2cccc(O)c2)C1", "Potency": "inactive"}
{"smiles": "COc1cc(OC)c(OC)cc1C=O", "Potency": "inactive"}
{"smiles": "O=C1CCCCC1CN1CCCCC1", "note": "(stereo not given)", "Potency": "inactive"}
{"smiles": "C[C@@H]1[C@@H]2Cc3ccc(O)cc3[C@@]1(C)CCN2CCc1ccccc1", "Potency": "inactive"}
{"smiles": "CCCSc1cc(OC)c(CCN)cc1OC", "Potency": "inactive"}
{"smiles": "CC(N)Cc1ccc(O)cc1", "note": "(stereo not given)", "Potency": "inactive"}
{"smiles": "CC(C)C[C@H]1C(=O)N2CCC[C@H]2[C@]2(O)O[C@](NC(=O)[C@@H]3C[C@@H]4c5cccc6[nH]cc(c56)C[C@H]4N(C)C3)(C(C)C)C(=O)N12", "Potency": "inactive"}
{"smiles": "CN1c2ccccc2C(NCCCCCCC(=O)O)c2ccc(Cl)cc2S1(=O)=O", "note": "(stereo not given)", "Potency": "inactive"}
